Inconclusive results are not listed. Unmarked numbers belong to inactive results. Activity calls are given as the source filed them. The call rests on the fitted dose curve; in most records, active means well fitted inhibition curve with a large enough effect; inconclusive means small, poorly fitted or top-dose-only effect; inactive means no such curve, though single readings can be large or run the other way.
On the % scale 0 is the no-effect control and ±100 the full control effect; potency means the concentration at half of the fitted maximal effect.

The test deals with Cytochrome P450 3A7 (Homo sapiens) (UniProt P24462). The experiment in a line: Cytochrome P450 family 3 subfamily A member 7 (CYP3A7) small molecule antagonists: luciferase biochemical qHTS assay (AID 1963596). Further: nearly all actives have a fitted effect of over 40% in size. The note with it: P450-Glo CYP3A7 enzyme luminescence, 1 h; series mostly up to 57.4 µM; activity change, negative = inhibition: at the top concentration. The method in brief: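 Luminescence read-out (relative luminescence units) after 20 min with detection reagent, which stops the reaction. Enzyme, proluciferin substrate and compound preincubated 10 min, RT; NADPH regeneration system then started 1 h reaction. Ketoconazole as positive control.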
Sequence of Cytochrome P450 3A7 (Homo sapiens) (P24462 whole entry, looked up): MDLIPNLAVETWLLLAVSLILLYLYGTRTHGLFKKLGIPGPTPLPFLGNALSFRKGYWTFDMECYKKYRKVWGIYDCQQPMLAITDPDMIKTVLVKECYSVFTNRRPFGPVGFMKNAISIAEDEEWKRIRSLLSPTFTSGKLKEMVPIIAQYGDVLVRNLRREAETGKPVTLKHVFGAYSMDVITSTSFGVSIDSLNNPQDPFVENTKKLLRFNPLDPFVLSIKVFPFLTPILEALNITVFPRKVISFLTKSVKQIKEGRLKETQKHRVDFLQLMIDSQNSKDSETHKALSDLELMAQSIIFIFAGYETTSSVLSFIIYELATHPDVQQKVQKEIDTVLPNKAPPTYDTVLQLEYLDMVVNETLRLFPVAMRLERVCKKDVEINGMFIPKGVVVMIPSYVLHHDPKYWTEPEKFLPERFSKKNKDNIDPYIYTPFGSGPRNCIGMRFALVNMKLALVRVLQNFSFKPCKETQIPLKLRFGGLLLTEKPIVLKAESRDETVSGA
For the compound `COc1cccc(OC)c1-c1nc(C(=O)N[C@@H](CC(C)C)C(=O)O)cn1-c1ccnc2cc(Cl)ccc12`, the “activity change, negative = inhibition” value is 0%.

For `Nc1nc(-n2cc(C(=O)O)c(=O)c3cc(F)c(N4CC(O)C4)c(Cl)c32)c(F)cc1F`, the “activity change, negative = inhibition” value was -7.53%.

Turning to `O=C(O)c1cc(C(F)(F)F)ccc1N1CC[C@H](OCc2ccccn2)C1`, the “activity change, negative = inhibition” value is -11%.

For the compound `O=C1C(c2[nH]c3ccc(S(=O)(=O)O)cc3c2O)=Nc2ccc(S(=O)(=O)O)cc21`, the “activity change, negative = inhibition” value was -24.1%.

For `CCc1ccc(CNC(=O)C2CCCN(c3nnc(C)c4c(C)n(-c5ccccc5)nc34)C2)cc1` (stereo not given), the Potency is 2.82 µM (active).

Consider `CC1CCCCC1N(Cc1ccccc1)[S+](=O)([O-])c1ccc([S+](=O)([O-])N(C)C)cc1` (stereo not given), for which the “activity change, negative = inhibition” value is 0.838%.

Take `O=C(CSc1nc(-c2ccc(F)cc2)nc2c1Cc1ccccc1O2)Nc1cccc(C(=O)O)c1`: the “activity change, negative = inhibition” value is -24%.

Consider `O=C(O)c1ccc(Cc2c(-c3cccc(-c4ccccc4)c3)[nH]n(-c3nc(C(=O)O)cs3)c2=O)cc1`, for which the “activity change, negative = inhibition” value was 0%.

Turning to `CCCCCCCCCCCCCCCCNc1ccc(C(=O)O)cc1`, the “activity change, negative = inhibition” value is -0.451%.

Regarding `CCn1c(N)c(C(=O)NC)c(=O)c2ccc(C#C[C@@](C)(O)COC)nc21`, the “activity change, negative = inhibition” value is 3.98%.

In the case of `CCN(CC)C(=O)c1cccnc1`, the “activity change, negative = inhibition” value is 5.04%.

As to `COc1ccc(-c2nc3n(n2)C(c2ccc(OC)c(OC)c2)C(C(=O)Nc2cccnc2)=C(C)N3)cc1` (stereo not given), the “activity change, negative = inhibition” value was -20%.

Turning to `CC(NC(=O)C(=O)Nc1c2c(nn1-c1ccccc1)CSC2)c1ccccc1` (stereo not given), the “activity change, negative = inhibition” value is -17.8%.

Take `O=C(NC1CCC1)c1ccc(C#Cc2cccc(F)c2)nc1`: the “activity change, negative = inhibition” value was 8.39%.

With `CCc1ccc(CN(Cc2ccco2)C(=O)COc2ccccc2Cl)cc1`, the “activity change, negative = inhibition” value was 10.1%.

As to `COC(=O)CCC[N+](C)(C)C`, the “activity change, negative = inhibition” value is 8.07%.

For the compound `CC(C)(C)NCCCNC(=O)c1cccc(Br)c1`, the “activity change, negative = inhibition” value was -0.932%.

Consider `CC(C)[C@H]1CC[C@H](C)C[C@H]1O`, for which the “activity change, negative = inhibition” value is 3.53%.

As for `C=CCNCCCCCC[N+](C)(C)C`, the “activity change, negative = inhibition” value is 3.31%.

Consider `C[C@@H]1C[C@H]2[C@@H]3CCC4=CC(=O)C=C[C@]4(C)[C@@]3(F)[C@@H](O)C[C@]2(C)[C@@]1(O)C(=O)COC(=O)c1ccncc1`, for which the Potency was 8.71 µM (active).

`O=[N+]([O-])c1cn2c(n1)OC[C@@H](OCc1ccc(-c3ccc(OC(F)(F)F)cc3)nc1)C2`: the “activity change, negative = inhibition” value was -27.4%.

Take `Cc1cc(Nc2ccc(NC(=O)c3ccc(Nc4ccnc5ccccc45)cc3)cc2)nc(N)n1`: the “activity change, negative = inhibition” value is 10.5%.

For the compound `O=C(Nc1ccccc1C(=O)Nc1ccc(CCO)cc1)c1ccc([N+](=O)[O-])cc1`, the “activity change, negative = inhibition” value is 0%.

On to `O=S(=O)(O)Oc1ccc(C(c2ccc(OS(=O)(=O)O)cc2)c2ccccn2)cc1`, for which the “activity change, negative = inhibition” value was -16.8%.

`CCOc1ccc(-c2nn3ncccc3c2-c2ccc(S(C)(=O)=O)cc2)cc1`: the “activity change, negative = inhibition” value is 7.28%.

Values taken from PubChem BioAssay (NCATS).
